PTHR1 agonist – PTHR1 (human) receptor agonism. Potency, µM (highest dose often 115 µM), actives largely listed as activators. AID 743266. Q03431. 410,000 compounds, 0.075% hits. HEK293 GP2 PTHR1 cells, GloSensor cAMP luminescence, 1 h; note: nearly all actives have a fitted effect of over 55% in size
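HEK-293-derived GP2 cells expressing PTHR1 and a GloSensor cAMP reporter, 3,000/well, plated overnight, given luciferin plus IBMX (each 0.5 mM as added) for 1 h at 37 °C, then compound for 1 h at 37 °C. Luminescence was read after 15 min at room temperature.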
D3 antag – D3 dopamine receptor (human) antagonism | D3R cells, DiscoveRx beta-arrestin luminescence, antagonist mode; active compounds read low | max response, negative = inhibition, % | 360,000 compounds, 2.5% hits; in the data active = max response below about -50%; inconclusive = no clear call, values can overlap the other calls
Target sequence (P35462 whole entry, looked up): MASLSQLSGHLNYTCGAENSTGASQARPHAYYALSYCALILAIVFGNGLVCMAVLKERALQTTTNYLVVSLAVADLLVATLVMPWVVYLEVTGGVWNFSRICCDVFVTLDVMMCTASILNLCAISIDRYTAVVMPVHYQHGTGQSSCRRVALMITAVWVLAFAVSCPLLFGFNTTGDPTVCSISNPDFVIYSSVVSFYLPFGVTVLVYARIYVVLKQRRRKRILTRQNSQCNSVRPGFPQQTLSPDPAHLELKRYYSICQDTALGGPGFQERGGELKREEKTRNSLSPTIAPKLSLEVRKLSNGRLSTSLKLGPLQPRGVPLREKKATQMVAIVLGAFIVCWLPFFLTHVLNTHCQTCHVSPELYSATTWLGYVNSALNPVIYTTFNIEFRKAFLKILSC
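Cells plated overnight at 1500 cells/well, then exposed to library compounds with dopamine controls for 90 minutes at 37 degrees C. DiscoveRx reagent added for 30–60 minutes at room temperature; luminescence read, quantitative HTS format.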
DRD3 agonist – agonists of human D3 dopamine receptor. P35462. D3R DiscoveRx beta-arrestin cells, luminescence, 90 min. max activation, %. 410,000 compounds, 0.58% hits. AID 652048; in the data active = max activation above about 30%
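Agonist mode: compounds and dopamine controls were applied to plated cells for 90 min at 37 degrees C after an overnight attachment at 1500 cells/well. Luminescent read-out followed 30 - 60 minutes at room temperature with DiscoveRx detection reagent.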
CBFb RUNX1 block – CBF-beta/RUNX1 interaction disruption | Q01196+Q13951 | AlphaScreen CBFb-His/RUNX1-biotin binding, biochemical | Potency, µM (doses to about 59.8 µM), actives largely listed as inhibitors | 230,000 tested, under 10 active
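Interaction loss through any mechanism counts as activity. Pre-formed complex of His-CBF-beta and biotin-RUNX1 (30 nM apiece) is incubated with compound 15 min, then with 50 ng nickel and 50 ng streptavidin beads for 90 min before AlphaScreen detection.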
Integrin act MD – activates integrin-mediated alleviation for muscular dystrophy; alpha7betagal myoblasts, beta-gal FDG fluorescence, 48 h; Potency, µM (titrated, usually from 38.3 µM), hits mostly activators; 350,000 compounds, 0.064% hits; note: nearly all actives have a fitted effect of over 60% in size
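Alpha7betagal+/- myoblasts (passage 13) were plated 16-24 hr, then exposed to compounds (1:260 dilution of DMSO stock) for 48 hours at 37C. After MPER lysis, β-galactosidase reporter activity was read as FDG fluorescence (ex 480/em 540) after 30 minutes.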
MBNL1 CUG block – blocks human MBNL1 binding to CUG repeat RNA. Q9NR56. TR-FRET MBNL1-His/biotin-(CUG)12 binding, 665/545 ratio. Potency, µM (series often up to 57.5 µM), hits mostly inhibitors. 280,000 compounds, 0.036% hits. AID 2675; active = well fitted inhibition curve with a large enough effect in the signal ratio, with a control signal flat, not every such curve was filed as active; inconclusive = small, poorly fitted or top-dose-only effect, or effect the other way, or a change in a side signal; inactive = no such curve, though single readings can be large or run the other way; the % refers to the signal ratio
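TR-FRET between His-tagged MBNL1 and biotin-(CUG)12 RNA, detected with Tb anti-His antibody (0.055 ng/ul) and streptavidin-XL665 (5 nM), 60 min at room temperature. Compounds titrated 92 nM to 58 uM; 665/545 nm ratio normalized to buffer and complex controls.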
Hits are given with their value; 0 = inactive; ? = inconclusive; - = no result given; ! = not confirmed by another sample. Shown are actives, neighbours in structure and some others; about 2.8% of the full set was active somewhere. Unless noted, calls come from the whole dose curve; as a rule, active = well fitted curve in the direction sought with a large enough effect; inconclusive = small, poorly fitted or top-dose-only effect, or another doubt; inactive = no such curve, though single readings can be large; an effect the other way counts as inactive or inconclusive.

SMILES	PTHR1 agonist	D3 antag	DRD3 agonist	CBFb RUNX1 block	Integrin act MD	MBNL1 CUG block
COCOc1cccc(CN2CCC(C)(Oc3cccc(C#N)c3)C2)c1 (stereo not drawn)	0	-50	0	-	-	-
Cc1cc(C)c(C#N)c(N2CCN(S(=O)(=O)Cc3ccccc3)CC2)n1	0	0	0	-	?	0
O=C(c1cc(F)c(F)c(F)c1F)N1CCN(Cc2ccc3c(c2)OCO3)CC1	0	0	0	-	0	0
CC(CCc1ccc(O)cc1)NC1C2CC3CC(C2)CC1C3 (stereo not drawn)	0	-56	0	0	0	-
CN(c1ccc(C(=O)N2CCN(Cc3ccc4c(c3)OCO4)CC2)cc1)S(C)(=O)=O	0	0	0	0	0	0
COc1cc(C(=O)NC(CCSC)C(=O)Nc2ccc(N3CCOCC3)cc2)cc(OC)c1OC (stereo not drawn)	0	-73	0	-	0	-
COc1cccc(CN2CCCC(C(=O)c3ccc4c(c3)OCO4)C2)c1OC (stereo not drawn)	0	0	0	0	0	0
CC(C)C[C@H]1CNC(=S)N1CC1CCCN1C[C@H](CC(C)C)N1C[C@H](CC(C)C)N(CCc2ccccc2)C1=S (stereo partly drawn)	0	?	0	-	0	-
C/C(=N\NC(=O)c1cccc(Br)c1)c1ccccn1	0	-53	0	-	0	0
Cc1ccc(C(=O)c2cc([N+](=O)[O-])ccc2N2CCCCC2)c(C)c1	0	-56	0	0	0	-
COc1ccc(C(=O)c2c(-c3cccc(C)c3)oc3ccc(N4CCOCC4)cc23)cn1	0	0	36	-	0	0
Cc1ccc(-c2[nH]c3c(c2-c2c(-n4cccc4)n(C)c(=O)[nH]c2=O)c(=O)[nH]c(=O)n3C)cc1	0	-	0	-	-	-
COc1cc(/C=C2\SC(=S)N(NC(=O)c3ccc(O)c(OC)c3)C2=O)ccc1O	0	-75	0	-	0	?
O=C(NNC(=O)c1ccncc1)Nc1cc(Cl)ccc1Cl	0	0	0	-	0	-
COC(=O)CN(c1ccccc1)S(=O)(=O)c1ccc(F)cc1	0	0	0	0	0	0
COc1ccc(OC)c(CN2C(=O)c3ccccc3C2c2nnnn2C2CCCC2)c1 (stereo not drawn)	0	0	0	-	-	-
O=[N+]([O-])c1ccc(O)c(N=Cc2sc3ccccc3c2O)c1	0	-83	0	0	0	?
O=C1C=C(c2ccccc2)C(=O)N1Nc1ccccc1	0	?	0	0	0	0
c1ccc(-c2nc(N3CCCCCC3)c3ccccc3n2)nc1	0	-127	0	?	0	0
Cc1nnc(Sc2cc(NCCCO)c([N+](=O)[O-])c3nonc23)s1	0	-97	0	0	0	?
O=C(COc1ccc(Br)cc1CNCCc1ccccc1)NCc1ccccc1	0	0	0	0	0	0
CSC1=NS(=O)(=O)c2c(C)nn(C)c2S1	0	-69	0	0	0	0
COc1cc(-c2cc(C(=O)N(C)Cc3ccccc3)c3ccccc3n2)cc(OC)c1OC	0	0	32	-	0	0
CCOC(=O)C1(CC)NC(c2ccc(OC)c(OC)c2)C2C(=O)N(c3cccc(C(C)=O)c3)C(=O)C21 (stereo not drawn)	0	0	0	-	0	0
CSCCC(NC(=O)c1cccc(S(=O)(=O)N2CCOCC2)c1)C(=O)Nc1ccc(F)cc1 (stereo not drawn)	0	0	0	0	0	-
SMILES	PTHR1 agonist	D3 antag	DRD3 agonist	CBFb RUNX1 block	Integrin act MD	MBNL1 CUG block
CSCCC(NS(=O)(=O)c1ccccc1)C(=O)OCc1cc(=O)oc2cc(O)ccc12 (stereo not drawn)	0	-52	0	-	0	-
COc1cccc(C(=O)Nc2ccc(-n3nncc3-c3ccccc3)cc2)c1OC	0	-	0	-	-	-
O=[N+]([O-])c1ccc(S(=O)(=O)NCC(c2cccnc2)N2CCc3ccccc3C2)cc1 (stereo not drawn)	0	0	0	-	0	-
CCC(C)NCCOc1cccc(Br)c1 (stereo not drawn)	0	-71.8	0	0	0	0
C[N+](C)(CCOc1ccccc1)Cc1cccs1	-	-	0	-	-	-
Cc1nc(N)sc1-c1csc(Nc2ccccc2)n1	0	-55.5	0	0	0	0
O=C(O)/C=C/C(=O)N1CCN(c2ccccc2F)CC1	0	-70.2	0	0	0	0
OCC[C@H]1C[C@@H](O)[C@H](O)[C@]2(Cc3ccccc3CCO2)O1	0	0	31.2	-	0	-
N#CCc1c(C#N)c(N)nc(N2CCN(Cc3ccc4c(c3)OCO4)CC2)c1C#N	0	?	0	0	0	0
O=[N+]([O-])/C=C/c1cn(Cc2ccc(Cl)cc2)c2ccccc12	0	-53	0	0	0	-
Cc1c(C(=O)N2CCCCC2)c(S(=O)(=O)Nc2ccc(F)cc2F)c(C)n1C	0	0	0	-	0	0
COc1ccc(Cl)cc1N(C(=O)Nc1cccc(Cl)c1)C1=NCC(C)S1 (stereo not drawn)	0	0	0	0	0	-
O=C(COC(=O)c1cccc2c1C(=O)c1ccccc1C2=O)NC1CCCCC1	0	0	0	0	0	?
CCc1ccc2c(CN3CCN(S(=O)(=O)c4cccs4)CC3)cc(=O)oc2c1	0	-75	0	0	0	0
Cc1cc(O)cc(O)c1/C=N/NC(=O)c1ccc2c(c1)OCCO2	0	0	0	-	0	-
Cc1cn([C@H]2C[C@H](O)[C@@H](/C=C/C(=O)NCCc3cccnc3)O2)c(=O)[nH]c1=O	0	0	59	-	-	-
COc1ccc(NC(=O)COC(=O)CN2C(=O)c3ccccc3C2=O)cc1	0	-54	0	-	0	-
Cc1cccc(C)c1NC(=O)c1ccc2sc([C@@H]3O[C@H](CO)[C@H](O)[C@H](O)[C@H]3O)nc2c1	0	-52	0	-	-	-
O=C(NCc1ccccc1)c1[nH]c(C(F)(F)F)nc1-c1ccccc1	0	0	65	-	-	-
O=[N+]([O-])c1cc(S(=O)(=O)C(F)(F)F)ccc1Sc1nc2ccccc2s1	0	-95	0	0	0	0
COc1ccc(N2CCN(S(=O)(=O)c3csc(C(N)=O)c3)CC2)cc1	0	-	0	-	-	-
Cc1nnc(SCC(=O)Nc2sc3c(c2C#N)CCCC3)[nH]c1=O	0	-54	0	0	0	0
CN(C)CCN1CCN(C(c2ccnc3ccccc23)c2nnnn2-c2ccc3c(c2)OCCO3)CC1 (stereo not drawn)	0	0	0	-	-	-
O=C(NCc1ccc(Cl)nc1)c1ccc2sc([C@@H]3O[C@H](CO)[C@H](O)[C@H](O)[C@H]3O)nc2c1	0	0	0	-	-	-
COc1ccc(C(=O)NC(=S)NNC(=O)c2ccccc2O)cc1	0	0	38	-	?	0
C[C@H]1[C@H](c2ccccc2)C[C@@H](C(=O)O)C1(C)C	0	0	31.8	-	0	-

Assay outcomes (PubChem)
